Among the data in PubChem BioAssay AID2685 (National Center for Advancing Translational Sciences (NCATS), 2010) are Potency, cell number change and lipid storage change, negative = inhibition values, retold here.

Molecules are shown by their SMILES. The campaign covered roughly 320,000 compounds. About 2,100 (0.66%) were called active. Inconclusive results (about 53%) are left out. Calls follow the shape of the dose curve; as a rule, active = well fitted inhibition curve with a large enough effect in the signal ratio, with a control signal flat (not every such curve was filed as active); inconclusive = small, poorly fitted or top-dose-only effect, or effect the other way, or a change in a side signal; inactive = flat fitted curve, though single readings scatter; the % refers to the signal ratio. Shown is part of a subset that was picked to be rich in actives.
Potency is read from the fitted curve at half-maximal effect.

A short description of the test: qHTS Assay for Lipid Storage Modulators in Drosophila S3 Cells.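 As to cell number change: cells counted by Cell Tracker Red CMTPX staining in the red channel.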 As to lipid storage change, negative = inhibition: % is scaled to controls: 0 for no effect and ±100 for the full control effect. Particulars: BODIPY lipid droplet fluorescence, 18-24 h, cells fed with added oleic acid; cell number change: measured here: cell count max response; series mostly up to 46.1 µM. The method, boiled down: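 Laser-scanning cytometry quantifies lipid droplet accumulation (500–530 nm total intensity; droplet/cell object ratio) in oleic acid-fed (400 uM added) Drosophila S3 cells treated with a concentration series. 20 uM Triacsin C defined 100% inhibition.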
For the molecule `CCCCn1c(CNC(=O)C(C)(C)C)nc2ccccc21`, the Potency result is “inactive” and the cell number change was -1.23%.

With `O=C1CC(c2ccc3c(c2)OCCO3)Oc2ccc([N+](=O)[O-])cc21` (stereo unspecified), the Potency was 7.31 µM (active) and the cell number change is -9.91%.

Consider `O=C(O)CCc1ccc(-c2ccc(Br)cc2)n1Cc1ccco1`, for which the Potency was 6.51 µM (active) and the cell number change is -8.78%.

Consider `CCOC(=O)C1=C(C)Nc2ccccc2N=C1NC(=O)/C=C/c1ccc(OC)cc1OC`, for which the Potency entry is “inactive” and the cell number change came out at 0.577%.

For the molecule `N/C(=N/O)c1nc(N2CCCC2)nc(N2CCCC2)n1`, the Potency result was “inactive” and the cell number change was 6.44%.

Consider `COc1ccc(Cl)cc1NC(=O)Nc1ccccc1C(N)=O`, for which the Potency result was “inactive” and the cell number change worked out at 14.7%.

`CCOC(=O)/C(=N\Nc1cccc(Cl)c1)Sc1nnc(-c2ccc(OC)cc2)n1C`: the Potency result is “inactive” and the cell number change is 1.18%.

`O=C(Nc1ccc(C2CC2(Cl)Cl)cc1)c1cccc([N+](=O)[O-])c1` (stereo unspecified): the Potency was 20.6 µM (active) and the cell number change is -18.3%.

`O=C1OCc2cc(-n3cccc3)ccc21`: the Potency entry is “inactive” and the cell number change came to -1.52%.

On to `S=C(NCC1CCCO1)NC12CC3CC(CC(C3)C1)C2` (stereo unspecified), for which the Potency entry was “inactive” and the cell number change came out at 5.13%.

`Cc1cc(C)n(-c2ccc(C(=O)NC3CCCCC3)cc2)n1`: the Potency result was “inactive” and the cell number change is 17.4%.

On to `O=[N+]([O-])c1ccccc1/C=N/N1CCN(Cc2ccccc2)CC1`, for which the Potency was 1.3 µM (active) and the cell number change was -5.28%.

Take `O=C(CN1C(=O)NC2(CCc3ccccc32)C1=O)c1ccccc1` (stereo unspecified): the Potency entry is “inactive” and the cell number change was 29.9%.

For `CC(=O)c1ccc(NC(=O)Cn2cnc(S(=O)(=O)N3CCOCC3)c2)cc1`, the Potency entry was “inactive” and the cell number change turned out to be -2.31%.

`CCC(C)C1NC(=S)N(C2CCCCC2)C1=O` (stereo unspecified): the Potency entry was “inactive” and the cell number change amounted to -20.3%.

Consider `CCC(=O)Nc1ccccc1-c1nc2ccccc2[nH]c1=O`, for which the Potency entry is “inactive” and the cell number change was -8.79%.

As for `CCOC(=O)c1[nH]c(C)c(C(=O)NC2CCCCC2)c1C`, the Potency result was “inactive” and the cell number change is -4.45%.

As to `O=C(COC(=O)C1CSC2(c3ccc(F)cc3)CCC(=O)N12)NC(=O)NC1CCCC1` (stereo unspecified), the Potency entry was “inactive” and the cell number change stood at 8.51%.

Take `Cc1ccc(C(C)C)c(OCC(=O)Nc2ccc3c(c2)nc(CCN2CCCCC2)n3C)c1`: the Potency result is “inactive”.

For the molecule `Cc1cc2nnc(SCC(=O)Nc3cccc(S(=O)(=O)N4CCOCC4)c3)n2c2ccccc12`, the Potency result is “inactive” and the cell number change is 5.18%.

Regarding `CC(=O)Nc1ccc(NC(=O)C(C)OC(=O)CCC(=O)c2ccc(F)cc2)cc1` (stereo unspecified), the Potency result is “inactive” and the cell number change came to 8.99%.

On to `CCCCOc1cccc(C(=O)O)c1`, for which the Potency entry is “inactive” and the cell number change was found to be -9.86%.

Regarding `COc1ccccc1N=C1NC(=O)/C(=C/c2ccc(N(C)C)cc2)S1`, the Potency is 10.3 µM (active) and the cell number change was -21.8%.

`CCOC(=O)N1CCN(C(=O)COc2ccc(S(=O)(=O)NC(C)C)cc2)CC1`: the Potency result was “inactive” and the cell number change was -5.69%.

In the case of `CCN(c1ccccc1)S(=O)(=O)c1cc2c(cc1C)n(C)c(=O)c(=O)n2C`, the Potency is 8.2 µM (active) and the cell number change was -9.51%.

With `CCc1ccc(N2CC(C(=O)NC3CCCCC3C)CC2=O)cc1` (stereo unspecified), the Potency result was “inactive” and the cell number change was found to be -4.76%.

Take `O=C(Nc1cc2c(cc1Br)OCCO2)c1cccnc1`: the Potency entry is “inactive” and the cell number change came out at -16.4%.

Regarding `Cc1cc(=O)n2nc(N3CCCC(C(=O)N4CCN(C)CC4)C3)sc2n1` (stereo unspecified), the Potency result is “inactive” and the cell number change is -3.39%.

Turning to `O=S(=O)(Nc1ccc2nc(N3CCOCC3)sc2c1)c1ccc(Cl)cc1`, the Potency entry was “inactive” and the cell number change worked out at -15.7%.

Turning to `CCCOc1cccc(C(=O)N(Cc2ccco2)C2CCS(=O)(=O)C2)c1` (stereo unspecified), the Potency result was “inactive” and the cell number change is -9.39%.

`O=C(Nc1ccc(S(=O)(=O)N2CCCCCC2)cc1)c1ccco1`: the Potency entry is “inactive”.

Take `CC(C)CCN(C(=S)Nc1cccc(C(F)(F)F)c1)C(C)c1ccccn1` (stereo unspecified): the Potency was 32.6 µM (active) and the cell number change turned out to be -20.3%.

With `Cc1ccc(C(=O)N2CCN(c3ccc(NC(=O)c4cccnc4)cc3)CC2)cc1`, the Potency entry was “inactive” and the cell number change came to 4.57%.

For `Fc1ccc(-c2csc(-c3cccnc3)n2)cc1F`, the Potency entry was “inactive”.

Regarding `Cc1ccc(C)c(S(=O)(=O)N2CCN(C(=O)c3ccc(C)s3)CC2)c1`, the Potency entry was “inactive” and the cell number change was 6.27%.

`COC(=O)CCN(c1ccccc1)S(=O)(=O)c1cc(-c2cc(C)no2)ccc1OC`: the Potency entry is “inactive”.

As for `Nc1nc(COc2ccc(F)cc2Cl)nc(N2CCCCC2)n1`, the Potency entry is “inactive”.

On to `CC(C)C(C(=O)Nc1ccc2c(c1)OCO2)N1C(=O)c2ccccc2C1=O` (stereo unspecified), for which the Potency entry is “inactive” and the cell number change was -19.4%.

Turning to `CCc1ccc(-c2cc(C)no2)cc1S(=O)(=O)N1CCCN(Cc2ccc(F)cc2)C1`, the Potency entry is “inactive” and the cell number change is 2.69%.

With `Cc1ccccc1N1C(=O)C(Cl)=C(N2CCCCCC2)C1=O`, the Potency entry was “inactive” and the cell number change stood at -0.204%.

As for `CCc1nnc(NC(=O)Cc2ccc(OC)c(OC)c2)s1`, the Potency entry was “inactive” and the cell number change was 9.15%.

As to `O=C(CSc1ccc([N+](=O)[O-])cn1)Nc1nccs1`, the Potency was 18.4 µM (active) and the cell number change was 2.83%.

With `COc1cc2c(cc1OC)C(c1ccc([N+](=O)[O-])cc1)NC(=O)C2` (stereo unspecified), the Potency is 6.51 µM (active) and the cell number change amounted to -4.67%.

For the molecule `O=C(CNC(=O)c1ccco1)N=Nc1c(O)[nH]c2ccc([N+](=O)[O-])cc12`, the Potency was 1.03 µM (active) and the cell number change is 26.6%.

`O=C(Nc1ccon1)c1cc2ccccc2oc1=O`: the Potency result was “inactive” and the cell number change worked out at 11.7%.

Regarding `COC(=O)c1ccccc1CSc1nsc(/C=C/N(C)C)c1C#N`, the Potency entry was “inactive” and the cell number change is 7.59%.

`Cc1ccc(OCCOC(=O)c2cc(S(=O)(=O)N3CCCCC3)ccc2N2CCOCC2)cc1`: the Potency is 5.17 µM (active) and the cell number change is -27%.

For the molecule `COc1ccc(C(=O)/C=C/Nc2ccc(S(=O)(=O)Nc3nc(C)cc(C)n3)cc2)c(OC)c1`, the Potency result is “inactive” and the cell number change was determined as 26.5%.

With `Cc1sc2ncnc(N=Nc3c(O)[nH]c4ccccc34)c2c1C`, the Potency is 20.6 µM (active) and the cell number change was -22%.

Take `O=C(CSc1ncnc2scc(-c3ccc(F)cc3)c12)c1ccc2c(c1)OCCO2`: the Potency result is “inactive” and the cell number change was found to be 7.81%.

On to `CCCN(CC1CC1)C(=O)COC(=O)c1oc2c(F)cccc2c1C`, for which the Potency is 1.64 µM (active) and the cell number change amounted to 1.1%.

`CC1CN(C(=O)c2ccccc2OCc2ccc(Cl)cc2Cl)CC(C)O1` (stereo unspecified): the Potency was 0.651 µM (active) and the cell number change is -15%.

`CN(C(=O)C1CCOC1)c1nnc(-c2cnccn2)s1` (stereo unspecified): the cell number change was 10.4% and the lipid storage change, negative = inhibition is -5.36% [at 9.22 µM] (inactive).

Turning to `NC(=O)CCC(=O)N1CCCC(C(=O)c2ccc3c4c(cccc24)CC3)C1` (stereo unspecified), the Potency entry was “inactive” and the cell number change came to 12.7%.

For the molecule `C=CCn1c(C)c(C(C)=O)c(N2CCCC2)nc1=S`, the Potency result was “inactive” and the cell number change came out at 0.195%.

Regarding `CC(C)c1ccccc1NC(=O)c1ccc2ncsc2c1`, the Potency entry is “inactive” and the cell number change was 3.81%.

Take `CCO[C@@H]1OC(C(=O)N2CCN(Cc3ccc4c(c3)OCO4)CC2)=C[C@H](c2ccc3c(c2)OCO3)[C@H]1CCCO`: the Potency result was “inactive”.

For `Cc1onc(-c2ccccc2Cl)c1C(=O)NCCCc1ccccc1`, the Potency entry is “inactive” and the cell number change is -24%.

In the case of `CCCn1c(=N)n(CC(O)c2ccco2)c2ccccc21` (stereo unspecified), the Potency entry is “inactive” and the cell number change stood at 16.8%.

With `COc1ccc(N2CCCC2)c(NC(=O)c2ccc(Br)o2)c1`, the Potency result is “inactive” and the cell number change came to 13.9%.

Consider `CCC1CN(C(=O)N2CCC(C(=O)NCc3ccccc3OC)CC2)c2ccccc2O1` (stereo unspecified), for which the Potency result is “inactive” and the cell number change is 16.5%.

For the molecule `CCCNC(=O)c1ccccc1NC(=O)CN(c1ccccc1)S(=O)(=O)N(C)C`, the Potency result is “inactive” and the cell number change was -16.1%.

Turning to `CCOc1ccc(CNc2ccc(N3CCN(Cc4ccccc4)CC3)cc2)cc1`, the Potency was 2.31 µM (active).

Take `O=C(c1cc(=O)c2cc(Cl)ccc2o1)N1CCN(Cc2ccccc2)CC1`: the Potency entry is “inactive” and the cell number change is 10.7%.
